Results reported in PubChem BioAssay.
Records with an inconclusive call do not appear. Activity calls are given as the source filed them.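 How the source made its calls, unless noted: active means viability at or below 10% of carrier control in both of two separate runs; inconclusive means viability at or below 10% in only one of the two runs; inactive means the rest.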

Legend:
[1] = Her2 expression decrease, cell viability multiplex – SKBR3 breast tumor cells, AlphaScreen, ATP viability, primary screen (AID 461;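 active means Her2 level under about 52% in both replicate screens, with viability over 70% of control, limit read from the data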;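 on Her2 level: lower value means less Her2 protein in the cells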;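 on viability: percent of carrier control wells set as 100% viability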); conditions: SKBR3 Her2 protein level, 18-24 h, measured here: SKBR3 viability, ATP luminescence, at 10 µM
[2] = target: Receptor tyrosine-protein kinase erbB-2 (Homo sapiens) (UniProt P04626); assay: as above; conditions: 18-24 h, at 10 µM, stronger effect = lower value
Sequence of Receptor tyrosine-protein kinase erbB-2 (Homo sapiens) (P04626 whole entry, looked up): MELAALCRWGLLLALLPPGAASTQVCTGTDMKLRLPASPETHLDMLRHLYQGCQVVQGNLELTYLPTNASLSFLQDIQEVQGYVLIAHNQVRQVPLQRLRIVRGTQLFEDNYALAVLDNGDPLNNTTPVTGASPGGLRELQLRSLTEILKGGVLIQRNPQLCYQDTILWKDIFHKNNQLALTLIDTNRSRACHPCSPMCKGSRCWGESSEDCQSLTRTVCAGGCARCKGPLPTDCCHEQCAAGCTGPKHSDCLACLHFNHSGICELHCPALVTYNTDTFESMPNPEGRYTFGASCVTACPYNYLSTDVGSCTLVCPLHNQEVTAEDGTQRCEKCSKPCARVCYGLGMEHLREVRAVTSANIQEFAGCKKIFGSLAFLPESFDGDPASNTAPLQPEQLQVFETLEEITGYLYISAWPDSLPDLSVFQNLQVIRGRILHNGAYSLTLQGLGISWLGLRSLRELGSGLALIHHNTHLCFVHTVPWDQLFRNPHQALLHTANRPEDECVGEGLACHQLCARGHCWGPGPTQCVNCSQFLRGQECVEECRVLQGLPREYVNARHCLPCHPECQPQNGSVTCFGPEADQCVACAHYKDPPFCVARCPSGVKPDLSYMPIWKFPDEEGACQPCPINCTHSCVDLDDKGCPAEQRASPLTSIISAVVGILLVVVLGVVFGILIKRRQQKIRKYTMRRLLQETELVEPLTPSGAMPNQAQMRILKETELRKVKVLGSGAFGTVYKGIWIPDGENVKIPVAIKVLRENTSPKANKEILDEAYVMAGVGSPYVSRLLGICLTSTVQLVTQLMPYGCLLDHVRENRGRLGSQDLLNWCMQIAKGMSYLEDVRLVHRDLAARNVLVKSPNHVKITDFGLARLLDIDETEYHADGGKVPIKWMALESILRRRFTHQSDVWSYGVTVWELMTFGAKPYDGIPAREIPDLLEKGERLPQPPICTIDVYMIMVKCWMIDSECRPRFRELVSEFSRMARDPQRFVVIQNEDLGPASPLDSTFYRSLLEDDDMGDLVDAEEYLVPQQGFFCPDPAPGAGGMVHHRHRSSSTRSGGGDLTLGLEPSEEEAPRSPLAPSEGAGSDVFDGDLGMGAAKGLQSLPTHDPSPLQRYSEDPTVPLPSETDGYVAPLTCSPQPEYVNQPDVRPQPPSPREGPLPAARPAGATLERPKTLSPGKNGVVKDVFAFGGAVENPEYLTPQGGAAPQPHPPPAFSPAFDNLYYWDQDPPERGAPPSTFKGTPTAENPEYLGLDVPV

[3] = reduced viability of SK-BR-3 breast cancer cells – cell-based, 24 h, human, pilot screen (AID 572); conditions: SK-BR-3 viability, CellTiter-Glo luminescence, at 10 µM, stronger effect = lower value;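 further: compound exposure lasted between 18 and 24 h rather than exactly 24 h; 100% = carrier-treated control wells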
[4] = HUVEC growth inhibition – cell-based, human, primary screen (AID 575;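 active means viability at or below 30% in both replicate assays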;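 further: 100% = median of untreated cell wells with 0.1% DMSO on each plate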); conditions: HUVEC proliferation, CellTiter-Glo luminescence, 72 h; at 10 µM; stronger effect = lower value
[5] = H69AR cell proliferation blockers – human, duplicate replicates, primary screen (AID 580;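 active means viability at or under a set limit in both replicates, limit being median viability minus 3 SD, cut at about 48% in these data, passing the limit was not always enough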;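 further: 100% = mean luminescence of untreated wells and 0% = no signal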); conditions: H69AR lung tumor cells viability, ATP luminescence, 72 h; at 10 µM; stronger effect = lower value
[6] = MRP1 drug-resistance reversers in H69AR cells – cell-based, doxorubicin co-treatment, pilot screen (AID 601;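 active means viability loss from added drug above about 55%, and viability with drug at most 40%, in both replicates, limit read from the data, passing the limit was not always enough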); conditions: CellTiter-Glo, 72 h, at 10 µM; for differential viability (reversal): stronger effect = higher value
[7] = yeast transport mutant growth inhibition pilot in 384-well plates, post-Golgi transport modulator project (AID 636; in the data active means inhibition above about 31%); conditions: absorbance 615 nm, about 18 h, stronger effect = higher value
[8] = growth suppression of yeast trafficking mutant, preliminary HTS, modulators of trafficking downstream of Golgi apparatus project, 1536-format plate, OD 615 nm (AID 637; in the data active means inhibition above about 30%); conditions: yeast transport mutant growth, absorbance 615 nm, 18 h; stronger effect = higher value
[9] = S. cerevisiae growth inhibition in permissive medium (OD615), pilot counter-assay for S. cerevisiae lifespan shortening project, permissive growth control (AID 705;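 active means growth inhibition above 25% in both replicates, a cutoff set 3 SD above the mean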); conditions: OD615, 24 h, at 10 µM, stronger effect = higher value
[10] = S. cerevisiae growth inhibition in restrictive medium, OD615, pilot screen, restrictive growth control, yeast lifespan reduction project (AID 706;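 active means growth inhibition above a set limit, 3 SD over mean compound inhibition, in both replicates, cut at about 43% in these data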;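 further: modified DeaD lifespan yeast strain shifted to restrictive glucose medium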); conditions: OD615, 48 h, at 10 µM, stronger effect = higher value
[11] = doxorubicin toxicity protection in MRP-1 cells – H69AR cells, CellTiter-Glo, duplicate, MRP-1 activator project, pilot screen (AID 807;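 active means viability increase at or above a cutoff of the median across tested compounds plus 3 SD, cut at about 8.5% in these data, passing the limit was not always enough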;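 further: compound pretreatment 18-22 h then 72 h combined with doxorubicin; 0% = doxorubicin alone and 100% = vehicle without doxorubicin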); conditions: H69AR viability with doxorubicin, CellTiter-Glo luminescence; at 10 µM; stronger effect = higher value
[12] = viability of HCT116 without oncogenic beta-catenin – human colon tumor cells, pilot screen (AID 823;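 active means cell viability at or below a set limit in both duplicate runs, the limit being the all-compound median minus 4 SD, cut at about 23% in these data, passing the limit was not always enough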;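 further: 0% = wells killed by 20 µM Hyamine and 100% = untreated DMSO cell wells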); conditions: HCT116 beta-catenin knockout viability, CellTiter-Glo, 60 h; at 10 µM; stronger effect = lower value
[13] = viability of PTEN-null HCT116 cells – cell-based, HCT116 clonal line, CellTiter-Glo, pilot screen (AID 824;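 active means viability at or below 27.92% in each of two runs, the all-compound median minus 4 SD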;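 further: 0% = 20 µM Hyamine control and 100% = vehicle cell control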); conditions: HCT116 PTEN-deleted viability, 60 h, at 10 µM, stronger effect = lower value
[14] = RAM pathway blockade in budding yeast – dse1pr::URA3 reporter, 5-FOA selection, pilot screen (AID 869;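 active means inhibition over a set limit, the all-compound mean plus 3 SD, in both replicate runs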;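 further: 0% = DMSO wells with no growth and 100% = 10 µM 1-NA-PP1 with full growth; RAM network block rescues cells from 5-FOA so hits raise OD615 growth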); conditions: S. cerevisiae dse1pr::URA3 5-FOA growth, OD615, 2 d; at 10 µM; stronger effect = higher value; strain carries analog-sensitive mutant Cbk1 kinase
[15] = RAM signaling pathway blockade in yeast – S. cerevisiae, Pdr1DBD-CYC8 efflux-inhibited sensitized strain, primary screen (AID 1298;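 active means RAM network inhibition above 8.4% in each of two replicates, 3 SD over the compound average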;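 further: 0% = DMSO untreated cells without growth and 100% = 10 µM 1-NA-PP1 full growth; higher means more yeast growth rescued from 5-FOA killing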); conditions: S. cerevisiae cbk1-as DSE1-URA3 strain, 5-FOA growth OD615, 2 d; at 50 µM; stronger effect = higher value
[16] = H69AR cells + 2 uM doxorubicin, measured here: viability with 2 uM doxorubicin, stronger effect = lower value
[17] = H69AR cells, compound alone cytotoxicity

SMILES	viability [1] [%]	Her2 level [2]	viability [3]	viability [4]	viability [5]	differential viability (reversal) ([6]; H69AR cells + 2 uM doxorubicin)	viability [6, 16] [%]	viability [6, 17] [%]	inhibition [7]	inhibition [8]	growth inhibition [9]	growth inhibition [10]	viability increase [11]	viability [12]	viability [13]	inhibition [14]	RAM network inhibition [15]
COc1ccc(NC(=O)C2CCCCN2S(=O)(=O)c2ccc(F)cc2)cc1 (stereo not drawn)	91	93% (inactive)	91% (inactive)	91.4% (inactive)	89.2% (inactive)	-12.1% (inactive)	101	89.2	-7.47% (inactive)	1% (inactive)	-18.5% (inactive)	-18.4% (inactive)	-1.3% (inactive)	83.5% (inactive)	88% (inactive)	1.19% (inactive)	5.45% (inactive)
Cc1onc(-c2c(Cl)cccc2Cl)c1C(=O)NCC1CCCO1 (stereo not drawn)	111	104% (inactive)	111% (inactive)	97.7% (inactive)	111% (inactive)	16% (inactive)	95.2	111	-4.59% (inactive)	-5.74% (inactive)	6.24% (inactive)	-5.78% (inactive)	-1.12% (inactive)	91.7% (inactive)	92.9% (inactive)	-1.21% (inactive)	-0.45% (inactive)
CCOc1ccc(N(CC(=O)NC2CCCC(C)C2C)S(=O)(=O)c2c(C)noc2C)cc1 (stereo not drawn)	89.5	81.5% (inactive)	89.5% (inactive)	64.3% (inactive)	73.1% (inactive)	6.81% (inactive)	66.3	73.1	1.41% (inactive)	13.5% (inactive)	-9.98% (inactive)	-14.4% (inactive)	-1.09% (inactive)	82.8% (inactive)	83.6% (inactive)	0.98% (inactive)	6.62% (inactive)
COc1ccc(C(=O)c2ccc(OC)c(N)c2)cc1N	119	86% (inactive)	119% (inactive)	49% (inactive)	16.9% (active)	-46.3% (inactive)	63.2	16.9	1.3% (inactive)	-1.31% (inactive)	-20% (inactive)	-17.8% (inactive)	-6.12% (inactive)	15.2% (active)	17% (active)	2.53% (inactive)	2.22% (inactive)
COc1cc2c(cc1OC)CN(C(=O)CSc1nc3[nH]ncc3c(=O)n1-c1ccccc1)CC2	105	97% (inactive)	105% (inactive)	79.7% (inactive)	91.7% (inactive)	11.6% (inactive)	80.1	91.7	-4.93% (inactive)	-2.62% (inactive)	0.33% (inactive)	-24.6% (inactive)	-1.5% (inactive)	101% (inactive)	90.9% (inactive)	1.19% (inactive)	2.58% (inactive)
CCCSC1=C(C#N)C(c2cc(OC)ccc2OC)CC(=O)N1 (stereo not drawn)	93	92% (inactive)	93% (inactive)	98.3% (inactive)	89.1% (inactive)	5.96% (inactive)	83.1	89.1	-4.4% (inactive)	-0.33% (inactive)	-0.855% (inactive)	-3.12% (inactive)	-0.44% (inactive)	92.5% (inactive)	92.9% (inactive)	1.42% (inactive)	0.78% (inactive)
Cc1ccnc(SCCn2c(N3CCN(Cc4ccccc4)CC3)nc3c2c(=O)[nH]c(=O)n3C)n1	85	93.5% (inactive)	85% (inactive)	91.7% (inactive)	87.5% (inactive)	-0.99% (inactive)	88.4	87.5	-3.6% (inactive)	-4.59% (inactive)	3.26% (inactive)	0.065% (inactive)	-1.27% (inactive)	95.7% (inactive)	99.3% (inactive)	0.145% (inactive)	2.81% (inactive)
COc1ccc(N(CC(=O)Nc2ccc3c(c2)OCCO3)S(=O)(=O)c2cccnc2)cc1	91	108% (inactive)	91% (inactive)	104% (inactive)	92.5% (inactive)	4.99% (inactive)	87.5	92.5	-5.13% (inactive)	-3.83% (inactive)	-10.3% (inactive)	0.75% (inactive)	-2.05% (inactive)	102% (inactive)	99.7% (inactive)	1.63% (inactive)	4.76% (inactive)
CN(C)CCCN1C(=O)CSC1c1ccccc1 (stereo not drawn)	100	99% (inactive)	100% (inactive)	91.6% (inactive)	94.4% (inactive)	4.35% (inactive)	90.1	94.4	-4.67% (inactive)	-1.83% (inactive)	-2.19% (inactive)	-1.53% (inactive)	-0.9% (inactive)	104% (inactive)	101% (inactive)	1.47% (inactive)	0.73% (inactive)
